PubChem BioAssay AID618 (Sanford-Burnham Center for Chemical Genomics, 2007)
Hit rate of the full screen: of about 87,000 compounds, about 540 (0.62%) were called active. How the calls were made is not given here. Shown is part of a subset that was picked to be rich in actives. Where a call stands in place of a potency, no number is given. Potency and affinity values are given separately.

Assay: MT1-MMP gene expression reporter suppression – cell-based, luciferase reporter, luminescence (AID 618);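 further: actives suppress MT1-MMP promoter-driven transcription so potencies describe inhibitors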
Settings: MT1-MMP promoter luciferase reporter cells
In the case of `Cc1cc(C)cc(OCc2nc3ncc(Br)cc3[nH]2)c1`, the outcome is reported as “inactive”.
In the case of `CCc1ccc2oc(-c3cc(N)cc(C)c3O)nc2c1`, the outcome is reported as “inactive”.
In the case of `COc1ccc2[nH]c3nc(SCc4nnc(-c5ccc(C)cc5)o4)nnc3c2c1`, the outcome is reported as “inactive”.
In the case of `c1ccc(OCCn2c(-c3ccco3)nc3ccccc32)cc1`, the outcome is reported as “inactive”.
In the case of `CN=c1scc(C)n1/N=C/c1ccc2c(c1)OCO2`, the outcome is reported as “active”.
With `Clc1c(CSc2nc3ccccc3o2)nc2sccn12` the outcome was “inactive”.
With `COc1ccccc1-c1nnc2n1N=C(c1ccc(O)c(O)c1)CS2` the outcome was “inactive”.
For `COCCn1c(=O)c2c3c(sc2n(CC(N)=O)c1=O)CCCC3`, the outcome was “inactive”.
With `CCN(C(=O)CN1CCN(c2ccccc2OC)CC1)c1c(N)n(Cc2ccccc2)c(=O)[nH]c1=O` the outcome was “inactive”.
With `CCOc1cc(N2CCOCC2)c(OCC)cc1NC(=O)CCS(=O)(=O)c1ccc(Cl)cc1` the outcome was “inactive”.
For `CCNc1nc(Oc2ccc(=O)[nH]n2)nc(N2CCOCC2)n1`, the outcome was “inactive”.
In the case of `O=C(Nc1ccc(N2CCCC2=O)cc1)c1cccc(F)c1`, the outcome is reported as “inactive”.
For `O=S(=O)(Nc1cccc2ncccc12)c1cccs1`, the outcome was “active”.
In the case of `CN1CCN(/C=N/c2sc3c(c2C#N)CCCCC3)CC1`, the outcome is reported as “inactive”.
For `CC1=[N+]([O-])C(N2CCOCC2)C(O)(c2ccccc2)C1` (stereo not drawn), the outcome was “inactive”.
For `COc1ccccc1N1CCN(C(=O)CSc2nnc(NC(=O)c3ccco3)s2)CC1`, the outcome was “inactive”.
With `N#Cc1ccc(C23CC4(C2)[C@H](CN(Cc2ccc(C(F)(F)F)cc2)[C@@H]4c2ccccc2)C3c2ccc(C(F)(F)F)cc2)cc1` (stereo partly drawn) the outcome was “inactive”.
For `O=c1c2ccccc2cnn1-c1nc2ccccc2s1`, the outcome was “active”.
In the case of `O=C(O)c1cccc(COc2ccc(CO)cc2Cl)c1`, the outcome is reported as “active”.
For `Cc1cnc(C)c(N2CCC(C(=O)NC(C)c3cccs3)CC2)n1` (stereo not drawn), the outcome was “inactive”.
For `CC1CCCN(S(=O)(=O)c2ccc(NC(=O)CN3CCN(C)CC3)cc2)C1` (stereo not drawn), the outcome was “inactive”.
In the case of `CSc1nnc(-c2ccc(S(=O)(=O)N3CCOCC3)cc2)n1CC1CCCO1` (stereo not drawn), the outcome is reported as “inactive”.
For `O=C(OCn1ncc(Br)c(Br)c1=O)c1ccccc1Cl`, the outcome was “inactive”.
With `Nc1ccc2nc(-c3ccccn3)[nH]c2c1` the outcome was “inactive”.
For `Cc1cc(NC(=O)c2ccccc2)sc1C`, the outcome was “inactive”.
With `Cc1cccc(C)c1Nc1nc2ccccc2o1` the outcome was “inactive”.
In the case of `CC(C)OC(=O)C(C)Oc1ccc(C(=O)NCCc2ccccc2)cc1` (stereo not drawn), the outcome is reported as “inactive”.
With `CCC(C)n1c(SC(C)C#N)nc2ccccc2c1=O` (stereo not drawn) the outcome was “inactive”.
For `COc1ccc(OC)c(NC(=O)c2ccc(NS(=O)(=O)c3c(C)noc3C)cc2)c1`, the outcome was “inactive”.
With `Fc1ccc(Cn2c(-c3cscn3)nc3ccccc32)c(Cl)c1` the outcome was “inactive”.
For `c1ccc(-c2cc(-c3nc(-c4ccccn4)no3)c3ccccc3n2)cc1`, the outcome was “inactive”.
With `Cc1ccn(Cc2n[nH]c(=S)n2Cc2ccccc2)n1` the outcome was “inactive”.
In the case of `Cc1nc(Cl)sc1C(=O)O`, the outcome is reported as “inactive”.
